Reference: PubChem BioAssay (NCATS)
Inconclusive results are not listed. Activity calls are given as the source filed them. Calls come from the whole dose curve; as a rule, active = well fitted inhibition curve with a large enough effect; inconclusive = small, poorly fitted or top-dose-only effect; inactive = flat fitted curve, though single readings scatter. Where a SMILES comes first, the peptide text is derived from it.

Columns and labels:
Assay in all cases: Cytotoxic Profiling of Annotated Libraries Using Quantitative High-Throughput Screening (AID 1296008); note: nearly all actives have a fitted effect of over 60% in size
Settings in all cases: Five cell lines viability, CellTiter-Glo ATP luminescence, 48-72 h; max response: hits give low values
[1] = system: CRL-7250
Summary of the method: (§1)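 Cytotoxicity was measured as CellTiter-Glo ATP luminescence, read after 10 min at room temperature. Compound treatment of the cells lasted 48 or 72 hr at 37 degrees Celsius in a qHTS format.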

[2] = system: HEK293
Summary of the method: as §1

[3] = system: HaCat
Summary of the method: as §1

[4] = system: KB-3-1
Summary of the method: as §1

[5] = system: NIH3T3
Summary of the method: as §1
% is set by controls: 0 for no effect and ±100 for the full control effect; potency is the fitted concentration of half-maximal effect.

CC/C=C\[C@H](O)[C@H](O)C1=C(C)C(=O)[C@]2(O1)C(=O)N[C@@](O)(C(=O)c1ccccc1)[C@@H]2O
inactive: outcome [1] | max response [2] 2.91% | max response [3] -6.31% | outcome [4] | outcome [5]

O=C(O)C(Cc1ccccc1)NC(=O)C1CCCN1 (stereo not drawn) (H-Pro-Phe-OH; configuration not given here)
inactive: max response [1] -5.01% | max response [2] 0.403% | max response [3] -6.92% | outcome [4] | outcome [5]

C/C(=C\CCC(C)C1CC(O)C2(C)C3CCC4C(C)(C)C(OC5OCC(O)C(O)C5O)CCC45CC35CC(O)C12C)C(=O)O (stereo not given)
inactive: max response [1] 3.53% | max response [2] 0.956% | max response [3] 3.75% | max response [4] 9.72% | outcome [5]

C[C@@H]1[C@H](O)[C@@H]2OC(=O)C3=C2[C@H](CCC3)[C@@]12C[C@@H](c1ccoc1)OC2=O
inactive: max response [1] 4.91% | max response [2] -1.21% | max response [3] -22.1% | outcome [4] | outcome [5]

C/C=C(\C)C(=O)OC[C@H]1O[C@@H](O[C@H]2[C@@H](O[C@H]3O[C@H](COC(=O)/C(C)=C/C)[C@@H](O)[C@H](O)[C@H]3O[C@@H]3O[C@H](CO)[C@@H](O)[C@H](OC(=O)/C(C)=C/C)[C@H]3O)O[C@H](COC(=O)/C(C)=C/C)[C@@H](O)[C@@H]2O)[C@H](O)[C@@H](O)[C@@H]1O
inactive: max response [1] -2.42% | max response [2] -5.26% | max response [3] 2.69% | outcome [4] | outcome [5]

COc1ccc(-n2c(=O)[nH]c3cc(C(=O)NCc4ccc(Cl)cc4)sc3c2=O)nc1OC
inactive: max response [1] 1.31% | max response [2] 2.86% | max response [3] -5.79% | max response [4] 2.11% | outcome [5]

C/C=C(\C)C1C(C)=CC2CCC(OS(=O)(=O)O)C(C)C2C1/C=C/C=C/C(=O)O (stereo not given)
inactive: outcome [1] | outcome [2] | max response [3] -12.6% | max response [4] 7.13% | max response [5] -0.702%

CC(CCO)CCC1C2(C)CCCC(C)(C)C2CC[C@@]1(C)O (stereo not given in full)
inactive: outcome [1] | max response [2] -13.3% | max response [3] -19.9% | max response [4] 7.08% | outcome [5]

C[C@@H]1CC[C@]2(C(=O)O)CC[C@]3(C)C(=CCC4[C@@]5(C)C[C@@H](O)[C@@H](O)C(C)(C)C5CC[C@]43C)C2[C@]1(C)O (stereo not given in full)
inactive: max response [1] -1.23% | outcome [2] | max response [3] -10.3% | max response [4] 9.05% | max response [5] -8.5%

O=C(OC[C@H]1O[C@H](O[C@H]2CO[C@H](CO)[C@@H](O)[C@@H]2O)[C@H](O)[C@@H](O)[C@H]1O)c1ccccc1
inactive: max response [1] -5.33% | outcome [2] | max response [3] -15.9% | max response [4] -0.911% | max response [5] 4.33%

C[C@@H]1C[C@@H](O)[C@@]23CO[C@]2(CO)CCC[C@@H]3[C@@]12C[C@@H](c1ccoc1)OC2=O
inactive: max response [1] -8.12% | max response [2] 2.85% | max response [3] -3.9% | max response [4] 7.05% | outcome [5]

CC[C@H]1OC(=O)[C@H](C)[C@@H](O[C@H]2C[C@@](C)(OC)[C@@H](O)[C@H](C)O2)C(C)[C@@H](O[C@@H]2O[C@H](C)C[C@H](N(C)C)[C@H]2O)[C@](C)(O)C[C@@H](C)CN(C)[C@H](C)[C@@H](O)[C@]1(C)O (stereo not given in full)
inactive: max response [1] -0.571% | max response [2] 1.9% | max response [3] -11.4% | max response [4] -2.18% | outcome [5]

C/C=C(\C)C(=O)OC1C(C)C2(O)C3C=C(C)C(=O)C3CC(CO)=CC2C2C(C)(C)C12OC(C)=O (stereo not given)
inactive: max response [1] -31.4% | max response [2] -25.8% | max response [3] 4.78% | max response [4] 2.42% | outcome [5]

COc1cc(/C=C/C(=O)O[C@H]2C[C@@H]3C(C(=O)O)=CO[C@@H](O[C@@H]4O[C@H](CO)[C@@H](O)[C@H](O)[C@H]4O)[C@@H]3[C@H]2C)ccc1O
inactive: outcome [1] | outcome [2] | max response [3] 3.27% | outcome [4] | max response [5] 1.34%

C=C[C@@](C)(CCC=C(C)C)O[C@@H]1O[C@H](CO[C@@H]2OC[C@H](O)[C@H](O)[C@H]2O)[C@@H](O)[C@H](O)[C@H]1O
inactive: outcome [1] | outcome [2] | max response [3] 0.544% | outcome [4] | max response [5] 4.46%

Nc1nc(COC(=O)c2ccc([N+](=O)[O-])cc2)nc(Nc2ccccc2)n1
inactive: max response [1] -7.38% | max response [2] -16.5% | max response [3] -9.19% | max response [4] -4.58% | outcome [5]

CCCCS(=O)(=O)NC(Cc1ccc(OCCCCC2CCNCC2)cc1)C(=O)O (stereo not given)
inactive: max response [1] -1.48% | max response [2] -14% | max response [3] 4.29% | max response [4] 0.365% | outcome [5]

Cn1nccc1-c1ccccc1Oc1ccc(S(=O)(=O)Nc2nccs2)cc1C#N
inactive: outcome [1] | outcome [2] | max response [3] -17.4% | max response [4] 2.49% | max response [5] 0.589%

O=C(Nc1cc(-c2ccccc2)nn1-c1ccccc1F)c1ccc([N+](=O)[O-])cc1
active: Potency [2] 23.1 µM
inactive: max response [1] -9.65% | max response [3] 2.32% | max response [4] -2.53% | outcome [5]

C[C@H]1[C@@H](O)[C@H](O)C2[C@]3(C)C([C@@H](O)[C@H]4OC(=O)[C@@H]1[C@@]24C)[C@](C)(O)C=C[C@H]3O[C@@H]1O[C@H](CO)[C@@H](O)[C@H](O)[C@H]1O (stereo not given in full)
inactive: max response [1] 0.954% | max response [2] -1.06% | max response [3] -2.23% | max response [4] 8.84% | outcome [5]

COc1cccc(OC)c1-c1nc(C(=O)N[C@@H](CC(C)C)C(=O)O)cn1-c1ccnc2cc(Cl)ccc12
inactive: outcome [1] | max response [2] -12.4% | max response [3] 3.78% | outcome [4] | outcome [5]

COc1cc(Cc2cnc(N)nc2N)c(C(C)C)cc1OC
inactive: max response [1] -4.26% | outcome [2] | max response [3] -0.359% | max response [4] 4.42% | max response [5] 3.87%

Cc1nc2cc(-c3cc(F)cc(C#N)c3)ccc2s1
inactive: max response [1] -5.31% | max response [2] -12.9% | max response [3] -10.9% | max response [4] 0.518% | outcome [5]

Fc1cccc(CN(C2=NCCN2)c2c(Cl)cccc2Cl)c1
inactive: max response [1] -5.57% | max response [2] -13.5% | max response [3] 0.445% | max response [4] 5.56% | outcome [5]

O=C(/C=C/c1ccc(O)cc1)O[C@@H]1C[C@@](O)(C(=O)O)C[C@@H](O)[C@@H]1O
inactive: max response [1] -19.8% | max response [2] -2.92% | max response [3] -16.3% | max response [4] 5.75% | outcome [5]

COc1cc(/C=C/C(=O)O[C@H]2[C@H](O)[C@@H](CO)O[C@@]2(CO)O[C@H]2O[C@H](CO)[C@@H](O)[C@H](O)[C@H]2O)cc(OC)c1O
inactive: outcome [1] | max response [2] -9.27% | max response [3] -10.1% | max response [4] 3.15% | outcome [5]

C/C=C(/C)C(=O)OC1C2OC2C2(CO2)C2C3OC(=O)C(C)C3CCC12C (stereo not given)
inactive: max response [1] -1.71% | outcome [2] | max response [3] 3.73% | max response [4] 9.88% | max response [5] -1.74%

O=C(O)CCc1cc2ccoc2cc1O[C@@H]1O[C@H](CO)[C@@H](O)[C@H](O)[C@H]1O
inactive: outcome [1] | max response [2] 1.52% | max response [3] 0.684% | outcome [4] | outcome [5]

COC(=O)CCC1(C)C(C(C)(C)O)C(O)CC2(C)Oc3c(C)c4c(c(OC)c3CC21)C(=O)OC4 (stereo not given)
inactive: max response [1] -9.47% | outcome [2] | max response [3] -0.542% | max response [4] 5% | max response [5] -1.25%

CC(C)C(O)(CO)CCO[C@@H]1O[C@H](CO[C@H]2OC[C@](O)(CO)[C@H]2O)[C@@H](O)[C@H](O)[C@H]1O (stereo not given in full)
inactive: max response [1] 2.62% | max response [2] -11.4% | max response [3] -9.77% | max response [4] 4.64% | outcome [5]

COc1ccc(/C=C/C(=O)O[C@@H]2[C@@H](OC(C)=O)[C@@H](OC(C)=O)[C@H](O[C@H]3[C@@H]4C=CO[C@@H](O[C@@H]5O[C@H](CO)[C@@H](O)[C@H](O)[C@H]5O)[C@@H]4[C@@]4(CO)O[C@@H]34)O[C@H]2C)cc1
inactive: outcome [1] | max response [2] -1.95% | max response [3] 0.723% | max response [4] 2.76% | outcome [5]

C=C1C(OC(C)=O)CCC2(C)CCC(C(C)(C)O)CC12 (stereo not given)
inactive: max response [1] -5.46% | max response [2] -1.52% | max response [3] -5.19% | max response [4] 1.41% | outcome [5]

O=C(O)CC1(O)C(=O)Nc2ccccc21 (stereo not given)
inactive: outcome [1] | outcome [2] | max response [3] -2.76% | max response [4] 6.03% | max response [5] 3.37%

C=C1C[C@@]2(O)O[C@@]3(C[C@H]2C(C)C)[C@@H](C)CC[C@@H]13
inactive: outcome [1] | max response [2] -11.6% | max response [3] -13.2% | max response [4] 9.57% | outcome [5]

CCCN1CCC[C@@H](c2cccc(S(C)(=O)=O)c2)C1
inactive: max response [1] -1.62% | max response [2] -20.6% | max response [3] -5% | max response [4] -6.47% | outcome [5]

CC1CCC2C(C(=O)O)=CC3(O)CC(C)(C)CC123 (stereo not given)
inactive: max response [1] 2.87% | outcome [2] | max response [3] 0.596% | max response [4] 4.07% | max response [5] 1.6%

CC1(C)CC[C@]2(C(=O)O)CC[C@]3(C)C(=CCC4[C@@]5(C)C(=O)C[C@H](O)[C@@](C)(CO)C5CC[C@]43C)[C@@H]2C1 (stereo not given in full)
inactive: max response [1] -2.6% | max response [2] 3.17% | max response [3] -1.1% | max response [4] 8.25% | outcome [5]

CSCC1OC(n2cnc3c(N)ncnc32)C(O)C1O (stereo not given)
inactive: outcome [1] | outcome [2] | max response [3] 2.69% | outcome [4] | max response [5] -0.346%

CC(=O)OC1CC2(C)C(CCC(C)C23Cc2c(O)cc4c(c2O3)CNC4=O)C(C)(C)C1O (stereo not given)
inactive: max response [1] -8.86% | outcome [2] | max response [3] -6.41% | outcome [4] | max response [5] -10.8%

COc1cc2c(cc1OC)N1C(=O)C[C@@]34C=CC[N@+]5([O-])CC[C@H]2[C@H](CC3)[C@@]145
inactive: max response [1] -5.36% | max response [2] -9.63% | max response [3] -4.24% | max response [4] 1.95% | outcome [5]

C=CC(C)(O)CC/C=C(\C)C(=O)O[C@@H]1[C@@H](O)[C@H](OC(C)(C=C)CC/C=C(\C)C(=O)O)O[C@H](CO)[C@H]1OC(=O)/C(C)=C/CCC(C)(O)C=C (stereo not given in full)
inactive: outcome [1] | max response [2] -0.372% | max response [3] -21.2% | outcome [4] | outcome [5]

C#CCCCn1cc(-c2cccc3c2N[C@@H](C)CC(=O)N3)cn1
inactive: max response [2] -6.8% | max response [3] -14.3% | outcome [4] | outcome [5]
active: Potency [1] 18.4 µM
